What was measured:
Assay in all cases: log2 ratio of Biotin-Ahx-Ub-VS probe labelling (fragment/DMSO); higher = less target engagement (more negative = stronger competition), active = hit call of the paper (q ≤ 0.05, log2 ratio ≤ -1)
Conditions in all cases: compound concentration: 200 uM; treatment time: 3 h
USP42 = target: T1, USP42 (UniProt Q9H9J4)
T1 sequence (whole entry): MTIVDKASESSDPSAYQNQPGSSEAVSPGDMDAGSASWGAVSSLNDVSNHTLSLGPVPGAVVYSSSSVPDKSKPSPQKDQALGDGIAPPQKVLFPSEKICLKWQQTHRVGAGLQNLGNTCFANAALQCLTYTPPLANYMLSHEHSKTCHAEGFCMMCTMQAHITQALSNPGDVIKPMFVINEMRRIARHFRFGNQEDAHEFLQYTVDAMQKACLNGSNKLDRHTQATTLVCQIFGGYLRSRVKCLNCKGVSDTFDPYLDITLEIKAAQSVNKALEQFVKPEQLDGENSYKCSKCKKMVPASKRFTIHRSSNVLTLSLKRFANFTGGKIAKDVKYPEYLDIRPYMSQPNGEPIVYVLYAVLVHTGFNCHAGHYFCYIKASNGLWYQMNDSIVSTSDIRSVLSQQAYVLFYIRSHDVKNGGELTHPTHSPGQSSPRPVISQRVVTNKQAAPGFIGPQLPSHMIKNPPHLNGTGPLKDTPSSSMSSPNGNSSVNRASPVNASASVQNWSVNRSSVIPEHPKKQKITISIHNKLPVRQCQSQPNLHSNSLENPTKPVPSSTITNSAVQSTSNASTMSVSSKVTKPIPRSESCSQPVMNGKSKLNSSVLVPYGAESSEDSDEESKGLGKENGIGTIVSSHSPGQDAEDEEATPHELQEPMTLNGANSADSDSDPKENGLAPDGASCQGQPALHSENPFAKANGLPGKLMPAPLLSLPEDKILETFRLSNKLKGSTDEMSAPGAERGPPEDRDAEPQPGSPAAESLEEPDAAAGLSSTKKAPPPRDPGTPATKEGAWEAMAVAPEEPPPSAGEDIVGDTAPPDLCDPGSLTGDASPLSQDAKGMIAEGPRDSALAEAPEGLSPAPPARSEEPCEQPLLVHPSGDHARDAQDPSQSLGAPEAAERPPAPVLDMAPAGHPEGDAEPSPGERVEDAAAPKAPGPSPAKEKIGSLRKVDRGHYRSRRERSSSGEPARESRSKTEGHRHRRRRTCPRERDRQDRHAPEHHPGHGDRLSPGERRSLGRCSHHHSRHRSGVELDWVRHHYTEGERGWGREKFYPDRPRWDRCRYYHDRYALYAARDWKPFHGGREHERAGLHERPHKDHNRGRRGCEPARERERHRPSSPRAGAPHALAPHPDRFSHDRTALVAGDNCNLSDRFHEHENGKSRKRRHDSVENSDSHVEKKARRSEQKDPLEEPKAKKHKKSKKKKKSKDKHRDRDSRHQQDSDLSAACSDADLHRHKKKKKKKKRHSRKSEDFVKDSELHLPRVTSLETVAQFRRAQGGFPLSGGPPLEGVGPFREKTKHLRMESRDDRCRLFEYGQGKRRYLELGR
Summary of the method: (§1)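 HEK293T lysate, 495 µg per sample in Tris/CHAPS/IGEPAL buffer with protease inhibitors, was treated in triplicate with fragment at 200 µM or vehicle for 3 h and then with Biotin-Ahx-Ub-VS at 0.5 µM final for 1 h. Labelled DUBs were NeutrAvidin-enriched, digested with LysC and trypsin, and run by diaPASEF LC-MS/MS. Spectronaut label-free quantities were global-median-normalised, and values are average log2 fragment/vehicle ratios by unpaired t-test on proteins with ≥2 unique peptides.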

USP46 = USP46 (UniProt P62068)
Summary of the method: as §1

USP47 = target: T2, USP47 (UniProt Q96K76)
T2 sequence (whole entry): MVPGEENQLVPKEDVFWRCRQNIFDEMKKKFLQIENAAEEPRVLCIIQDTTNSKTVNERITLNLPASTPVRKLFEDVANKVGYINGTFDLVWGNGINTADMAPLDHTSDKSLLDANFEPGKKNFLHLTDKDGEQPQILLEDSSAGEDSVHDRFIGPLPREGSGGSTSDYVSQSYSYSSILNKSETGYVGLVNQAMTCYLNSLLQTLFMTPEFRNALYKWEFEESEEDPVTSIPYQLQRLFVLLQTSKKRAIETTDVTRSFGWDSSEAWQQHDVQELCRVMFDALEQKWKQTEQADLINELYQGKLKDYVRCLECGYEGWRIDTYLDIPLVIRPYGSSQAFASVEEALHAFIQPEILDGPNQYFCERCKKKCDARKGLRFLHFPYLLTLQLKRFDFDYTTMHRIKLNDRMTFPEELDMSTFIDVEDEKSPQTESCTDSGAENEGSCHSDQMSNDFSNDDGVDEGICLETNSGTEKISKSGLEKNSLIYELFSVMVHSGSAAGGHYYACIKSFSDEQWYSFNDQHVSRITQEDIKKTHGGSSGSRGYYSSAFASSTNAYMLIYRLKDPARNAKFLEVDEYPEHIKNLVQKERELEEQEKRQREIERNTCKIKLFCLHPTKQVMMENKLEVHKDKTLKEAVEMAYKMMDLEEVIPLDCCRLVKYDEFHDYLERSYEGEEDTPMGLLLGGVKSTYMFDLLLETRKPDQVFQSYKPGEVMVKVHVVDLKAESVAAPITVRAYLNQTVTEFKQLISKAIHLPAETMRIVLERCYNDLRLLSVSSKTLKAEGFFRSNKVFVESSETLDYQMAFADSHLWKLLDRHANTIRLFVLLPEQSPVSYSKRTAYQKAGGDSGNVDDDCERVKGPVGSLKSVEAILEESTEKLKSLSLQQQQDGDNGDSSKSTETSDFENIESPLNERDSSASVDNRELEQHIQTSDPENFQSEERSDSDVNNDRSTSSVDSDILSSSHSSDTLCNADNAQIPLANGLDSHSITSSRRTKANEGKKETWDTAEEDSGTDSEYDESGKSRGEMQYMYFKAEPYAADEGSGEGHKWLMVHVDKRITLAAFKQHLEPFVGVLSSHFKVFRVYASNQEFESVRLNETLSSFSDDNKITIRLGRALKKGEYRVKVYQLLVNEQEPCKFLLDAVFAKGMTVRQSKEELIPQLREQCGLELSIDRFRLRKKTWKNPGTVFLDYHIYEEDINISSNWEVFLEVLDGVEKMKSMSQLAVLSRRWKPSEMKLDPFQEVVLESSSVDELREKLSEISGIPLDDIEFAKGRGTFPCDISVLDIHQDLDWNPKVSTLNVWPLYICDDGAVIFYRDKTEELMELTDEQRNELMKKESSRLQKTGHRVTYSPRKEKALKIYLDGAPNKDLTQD
Summary of the method: as §1

USP48 = target: T3, USP48 (UniProt Q86UV5)
T3 sequence (whole entry): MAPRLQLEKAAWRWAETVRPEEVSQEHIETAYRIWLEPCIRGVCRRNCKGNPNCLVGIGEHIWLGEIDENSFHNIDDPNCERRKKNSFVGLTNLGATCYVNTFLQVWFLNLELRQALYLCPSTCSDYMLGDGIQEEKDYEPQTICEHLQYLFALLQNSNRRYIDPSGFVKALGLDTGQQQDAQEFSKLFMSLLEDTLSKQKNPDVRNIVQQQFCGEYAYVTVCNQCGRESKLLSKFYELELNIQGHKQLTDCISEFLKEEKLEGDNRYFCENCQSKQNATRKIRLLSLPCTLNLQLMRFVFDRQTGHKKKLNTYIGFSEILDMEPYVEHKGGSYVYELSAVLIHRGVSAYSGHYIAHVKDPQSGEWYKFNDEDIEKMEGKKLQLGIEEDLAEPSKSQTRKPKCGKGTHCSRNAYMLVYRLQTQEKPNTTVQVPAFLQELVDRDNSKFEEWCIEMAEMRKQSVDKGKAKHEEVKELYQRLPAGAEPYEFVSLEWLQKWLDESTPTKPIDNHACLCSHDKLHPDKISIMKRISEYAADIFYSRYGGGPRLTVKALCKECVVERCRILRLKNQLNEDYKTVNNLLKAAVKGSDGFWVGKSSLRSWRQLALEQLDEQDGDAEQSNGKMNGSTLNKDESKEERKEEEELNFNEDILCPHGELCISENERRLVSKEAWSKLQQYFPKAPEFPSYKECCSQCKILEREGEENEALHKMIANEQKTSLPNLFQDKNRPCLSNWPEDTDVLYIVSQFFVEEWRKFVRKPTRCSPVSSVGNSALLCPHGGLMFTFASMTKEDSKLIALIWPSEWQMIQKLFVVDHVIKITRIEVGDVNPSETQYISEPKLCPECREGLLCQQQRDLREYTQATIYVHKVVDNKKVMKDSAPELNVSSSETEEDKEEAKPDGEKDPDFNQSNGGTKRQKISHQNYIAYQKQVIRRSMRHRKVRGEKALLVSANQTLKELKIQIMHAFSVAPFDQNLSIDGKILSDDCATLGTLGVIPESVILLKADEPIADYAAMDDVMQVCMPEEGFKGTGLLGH
Summary of the method: as §1

USP5 = target: T4, USP5 (UniProt P45974)
T4 sequence (whole entry): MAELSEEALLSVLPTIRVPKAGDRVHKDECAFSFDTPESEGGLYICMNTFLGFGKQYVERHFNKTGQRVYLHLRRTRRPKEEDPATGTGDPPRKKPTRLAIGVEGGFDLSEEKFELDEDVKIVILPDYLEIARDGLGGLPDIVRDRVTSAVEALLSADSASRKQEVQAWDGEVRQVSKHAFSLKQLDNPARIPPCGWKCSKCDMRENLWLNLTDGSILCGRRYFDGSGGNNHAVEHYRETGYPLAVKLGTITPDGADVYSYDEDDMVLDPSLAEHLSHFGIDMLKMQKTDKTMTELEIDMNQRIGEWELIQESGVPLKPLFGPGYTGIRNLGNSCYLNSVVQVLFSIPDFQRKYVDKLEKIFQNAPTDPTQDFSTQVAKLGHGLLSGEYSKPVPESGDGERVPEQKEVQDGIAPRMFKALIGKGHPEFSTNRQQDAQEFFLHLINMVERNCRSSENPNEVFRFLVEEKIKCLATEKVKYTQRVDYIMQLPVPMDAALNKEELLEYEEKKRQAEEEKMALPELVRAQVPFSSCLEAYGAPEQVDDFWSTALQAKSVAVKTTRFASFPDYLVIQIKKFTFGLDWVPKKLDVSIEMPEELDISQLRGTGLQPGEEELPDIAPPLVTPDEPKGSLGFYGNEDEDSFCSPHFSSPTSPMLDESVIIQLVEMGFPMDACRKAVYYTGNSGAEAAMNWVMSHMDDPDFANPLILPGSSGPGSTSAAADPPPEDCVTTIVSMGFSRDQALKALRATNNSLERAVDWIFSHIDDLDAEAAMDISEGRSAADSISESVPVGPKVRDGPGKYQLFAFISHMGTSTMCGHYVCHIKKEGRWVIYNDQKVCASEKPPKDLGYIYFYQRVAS
Summary of the method: as §1

USP54 = USP54 (UniProt Q70EL1)
Summary of the method: as §1

USP7 = USP7 (UniProt Q93009)
Summary of the method: as §1

USP8 = target: T5, USP8 (UniProt P40818)
T5 sequence (whole entry): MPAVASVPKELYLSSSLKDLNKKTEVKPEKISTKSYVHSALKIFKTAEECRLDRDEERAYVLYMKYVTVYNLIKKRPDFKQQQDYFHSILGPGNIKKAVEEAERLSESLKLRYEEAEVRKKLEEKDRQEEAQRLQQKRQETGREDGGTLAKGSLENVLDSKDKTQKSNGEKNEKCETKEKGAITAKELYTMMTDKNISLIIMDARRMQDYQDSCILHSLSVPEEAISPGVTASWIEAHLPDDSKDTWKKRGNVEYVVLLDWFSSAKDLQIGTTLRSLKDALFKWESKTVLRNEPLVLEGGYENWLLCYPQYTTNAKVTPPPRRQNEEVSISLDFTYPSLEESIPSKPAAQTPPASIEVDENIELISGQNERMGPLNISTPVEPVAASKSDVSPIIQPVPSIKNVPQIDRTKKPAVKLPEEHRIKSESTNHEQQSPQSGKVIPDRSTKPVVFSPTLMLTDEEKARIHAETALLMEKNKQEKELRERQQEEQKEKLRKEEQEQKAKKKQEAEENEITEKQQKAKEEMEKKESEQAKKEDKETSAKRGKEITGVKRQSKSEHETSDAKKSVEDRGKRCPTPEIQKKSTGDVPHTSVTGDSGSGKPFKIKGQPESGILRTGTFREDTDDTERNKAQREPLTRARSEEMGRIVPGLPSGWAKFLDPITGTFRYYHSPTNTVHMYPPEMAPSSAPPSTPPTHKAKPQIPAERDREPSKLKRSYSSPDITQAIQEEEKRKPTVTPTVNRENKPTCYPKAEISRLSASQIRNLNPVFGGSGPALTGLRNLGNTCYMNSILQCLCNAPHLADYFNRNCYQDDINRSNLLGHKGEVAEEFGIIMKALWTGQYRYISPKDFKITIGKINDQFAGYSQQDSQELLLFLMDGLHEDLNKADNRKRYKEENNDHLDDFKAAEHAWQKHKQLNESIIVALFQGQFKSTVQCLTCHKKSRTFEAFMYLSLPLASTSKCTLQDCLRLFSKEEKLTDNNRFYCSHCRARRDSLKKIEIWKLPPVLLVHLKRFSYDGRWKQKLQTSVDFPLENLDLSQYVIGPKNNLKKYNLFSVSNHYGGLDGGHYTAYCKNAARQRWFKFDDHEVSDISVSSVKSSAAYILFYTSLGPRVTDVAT
Summary of the method: as §1

USP9X = USP9X (UniProt Q93008)
Summary of the method: as §1

UniProt O00487 = target: UniProt O00487
Summary of the method: as §1

Measured: log2 ratio of Biotin-Ahx-Ub-VS probe labelling

USP54, sequence (Q70EL1 whole entry): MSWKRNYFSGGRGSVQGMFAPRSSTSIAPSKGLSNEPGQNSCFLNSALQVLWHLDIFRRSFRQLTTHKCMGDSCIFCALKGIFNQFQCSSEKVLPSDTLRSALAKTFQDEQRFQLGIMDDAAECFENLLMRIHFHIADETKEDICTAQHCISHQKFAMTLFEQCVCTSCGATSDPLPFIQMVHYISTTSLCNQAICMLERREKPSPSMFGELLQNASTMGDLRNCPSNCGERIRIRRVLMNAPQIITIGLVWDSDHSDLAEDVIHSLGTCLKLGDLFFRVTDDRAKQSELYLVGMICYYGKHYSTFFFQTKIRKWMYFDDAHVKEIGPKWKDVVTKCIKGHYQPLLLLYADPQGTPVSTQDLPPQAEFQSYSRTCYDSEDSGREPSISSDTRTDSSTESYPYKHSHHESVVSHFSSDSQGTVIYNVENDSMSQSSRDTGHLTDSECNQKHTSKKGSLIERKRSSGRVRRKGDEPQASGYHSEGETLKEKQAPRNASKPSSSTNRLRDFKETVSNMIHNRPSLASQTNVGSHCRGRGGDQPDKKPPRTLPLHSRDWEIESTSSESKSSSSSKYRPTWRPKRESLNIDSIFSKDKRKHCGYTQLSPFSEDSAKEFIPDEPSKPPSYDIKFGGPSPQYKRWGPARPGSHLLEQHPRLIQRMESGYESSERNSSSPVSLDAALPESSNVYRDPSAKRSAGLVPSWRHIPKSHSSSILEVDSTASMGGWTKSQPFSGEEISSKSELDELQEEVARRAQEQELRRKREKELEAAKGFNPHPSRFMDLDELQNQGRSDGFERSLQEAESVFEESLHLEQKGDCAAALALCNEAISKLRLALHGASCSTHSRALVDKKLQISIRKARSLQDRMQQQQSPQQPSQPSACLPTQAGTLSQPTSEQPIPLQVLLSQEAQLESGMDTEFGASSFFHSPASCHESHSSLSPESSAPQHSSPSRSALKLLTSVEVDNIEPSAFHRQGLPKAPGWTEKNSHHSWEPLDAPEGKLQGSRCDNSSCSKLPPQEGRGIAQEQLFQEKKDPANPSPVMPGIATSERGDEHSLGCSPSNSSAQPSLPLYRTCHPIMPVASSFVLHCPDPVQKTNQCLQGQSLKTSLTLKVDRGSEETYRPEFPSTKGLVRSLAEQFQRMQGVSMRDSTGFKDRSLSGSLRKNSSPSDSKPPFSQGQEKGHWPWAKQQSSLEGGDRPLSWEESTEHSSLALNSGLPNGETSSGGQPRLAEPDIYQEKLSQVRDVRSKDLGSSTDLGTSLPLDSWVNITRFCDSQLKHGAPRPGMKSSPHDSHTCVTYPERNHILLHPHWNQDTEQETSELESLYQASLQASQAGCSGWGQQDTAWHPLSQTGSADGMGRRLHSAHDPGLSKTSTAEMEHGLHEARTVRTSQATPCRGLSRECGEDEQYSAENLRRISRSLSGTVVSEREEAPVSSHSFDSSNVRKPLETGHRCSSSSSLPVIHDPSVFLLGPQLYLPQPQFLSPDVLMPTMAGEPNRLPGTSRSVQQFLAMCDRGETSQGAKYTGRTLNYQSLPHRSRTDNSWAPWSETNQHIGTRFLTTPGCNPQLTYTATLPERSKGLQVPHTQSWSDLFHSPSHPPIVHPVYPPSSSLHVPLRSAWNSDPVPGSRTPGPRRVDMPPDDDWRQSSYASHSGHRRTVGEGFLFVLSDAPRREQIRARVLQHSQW
USP46, sequence (P62068 whole entry): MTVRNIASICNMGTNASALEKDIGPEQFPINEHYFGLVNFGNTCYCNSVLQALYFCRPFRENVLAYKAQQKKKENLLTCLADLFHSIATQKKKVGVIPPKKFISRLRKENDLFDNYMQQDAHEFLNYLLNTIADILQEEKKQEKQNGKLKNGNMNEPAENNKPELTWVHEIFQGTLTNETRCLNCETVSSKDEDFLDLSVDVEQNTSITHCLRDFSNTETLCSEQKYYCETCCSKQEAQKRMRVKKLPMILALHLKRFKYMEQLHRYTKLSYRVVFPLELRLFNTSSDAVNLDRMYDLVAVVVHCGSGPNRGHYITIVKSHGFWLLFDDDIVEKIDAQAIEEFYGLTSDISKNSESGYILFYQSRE
USP7, sequence (Q93009 whole entry, looked up): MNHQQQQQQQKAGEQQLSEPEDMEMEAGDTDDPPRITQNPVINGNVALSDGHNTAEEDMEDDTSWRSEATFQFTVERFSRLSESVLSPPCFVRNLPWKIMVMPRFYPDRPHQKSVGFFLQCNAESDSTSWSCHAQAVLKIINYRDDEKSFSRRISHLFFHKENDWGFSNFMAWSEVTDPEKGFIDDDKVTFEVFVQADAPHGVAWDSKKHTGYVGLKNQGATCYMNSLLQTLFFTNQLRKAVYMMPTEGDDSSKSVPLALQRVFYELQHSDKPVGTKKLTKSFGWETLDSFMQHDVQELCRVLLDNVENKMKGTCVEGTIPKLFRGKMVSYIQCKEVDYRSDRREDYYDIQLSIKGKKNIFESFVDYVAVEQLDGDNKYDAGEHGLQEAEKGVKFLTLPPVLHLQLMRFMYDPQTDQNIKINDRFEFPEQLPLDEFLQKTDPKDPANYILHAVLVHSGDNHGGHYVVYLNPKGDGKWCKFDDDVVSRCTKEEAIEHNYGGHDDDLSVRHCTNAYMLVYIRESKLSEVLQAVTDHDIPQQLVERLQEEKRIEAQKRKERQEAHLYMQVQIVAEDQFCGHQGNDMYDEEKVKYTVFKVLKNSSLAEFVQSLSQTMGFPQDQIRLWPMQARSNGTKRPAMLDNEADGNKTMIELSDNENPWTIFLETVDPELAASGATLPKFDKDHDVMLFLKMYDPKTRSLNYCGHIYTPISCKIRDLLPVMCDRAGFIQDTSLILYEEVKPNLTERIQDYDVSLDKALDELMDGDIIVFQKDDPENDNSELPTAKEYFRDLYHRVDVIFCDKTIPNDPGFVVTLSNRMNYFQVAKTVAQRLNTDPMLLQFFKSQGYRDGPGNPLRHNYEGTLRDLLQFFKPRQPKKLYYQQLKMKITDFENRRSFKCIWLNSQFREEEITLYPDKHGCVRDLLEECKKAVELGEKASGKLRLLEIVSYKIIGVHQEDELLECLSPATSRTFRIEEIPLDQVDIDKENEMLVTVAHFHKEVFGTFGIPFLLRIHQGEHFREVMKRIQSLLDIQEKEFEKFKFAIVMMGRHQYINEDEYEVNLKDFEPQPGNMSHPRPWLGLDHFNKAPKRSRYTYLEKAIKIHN
UniProt O00487, sequence (O00487 whole entry): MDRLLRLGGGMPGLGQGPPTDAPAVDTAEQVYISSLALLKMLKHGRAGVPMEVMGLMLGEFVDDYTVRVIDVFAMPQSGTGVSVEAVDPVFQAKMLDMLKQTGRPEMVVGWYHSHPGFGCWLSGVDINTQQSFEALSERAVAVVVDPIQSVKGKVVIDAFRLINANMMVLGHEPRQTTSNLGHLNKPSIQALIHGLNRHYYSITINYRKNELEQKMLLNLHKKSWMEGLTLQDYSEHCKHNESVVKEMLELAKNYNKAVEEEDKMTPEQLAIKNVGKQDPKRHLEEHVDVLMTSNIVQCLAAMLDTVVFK

Cc1cc(C(=O)NC2CCN(C(=O)CCl)CC2)no1
inactive: USP42 -0.284 | USP46 -0.048 | USP47 -0.0545 | USP48 -0.0815 | USP5 0.0506 | USP54 -0.176 | USP7 -0.222 | USP8 -0.0431 | USP9X -0.158 | UniProt O00487 -0.138

Reference: the supplement of paper PMC11732987, “Enantioselective OTUD7B fragment discovery through chemoproteomics screening and high-throughput optimisation” (Communications Chemistry, 2025)
